Compound activity (PubChem BioAssay)
An excerpt weighted towards active compounds, which were near 2.2% of everything screened.
GASC-1 inh: human JMJD2C demethylase inhibition; GST-JMJD2C(1-420) H3K9me3 demethylation, DELFIA europium; Q9H3R0; AID 2099; inhibition, % at 2.35 µM; 0.069% of 330,000 active;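 active = more than half of a compound's replicate wells show inhibition beyond 50%, single wells judged on their own value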;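 note: signal counts dimethyl H3K9 product captured on neutravidin plate; 0% = median of DMSO wells and 100% = 0.3 times that DMSO median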
VLA-4 inh: inhibition in a human VLA-4 binding assay. P13612. VLA-4 expressing cells, ligand binding flow cytometry. 0.2% of 330,000 active. inhibition, % (about 7 µM as worked out from the volumes in the protocol); in the data active = inhibition above about 50%
V-ATPase pHluor: yeast V-ATPase proton transport regulation by pHLuorin. S. cerevisiae, pHLuorin cytosolic pH fluorescence. response, % at 10 µM. 0.37% of 350,000 active. AID 504577; in the data active = response mostly above about 7.3%, no sharp cut-off; inactive = mostly below about 5.4%; note: actives read high
MEX-5 binding: C. elegans MEX-5 TCR-2 RNA binding activity. Q9XUB2. MEX-5/FITC-TCR2 RNA binding, fluorescence polarization; active compounds read low. activity score (negative = inhibition of binding), % at 10 µM. 0.38% of 300,000 active;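 active = inhibition past about -25% in most replicates, and total fluorescence under double the plate's negative control median, limit read from the data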;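 note: 0% = DMSO and -100% = 5 µM competing unlabeled TCR2 RNA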
m5-HT2A agonist: activates the mouse 5-HT2A serotonin receptor. activation, % at 7.6 µM. 0.66% of 360,000 active. P35363. CHO-K1 mHTR2A beta-arrestin complementation, luminescence; percent of 30 µM serotonin response;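 active = activation above a run cutoff, the mean activation of all tested compounds plus 3 SD, cut at about 14% in these data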;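 note: 0% = plate median of compound wells and 100% = 30 µM serotonin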
Granule exo inh: blocks lytic granule exocytosis; TALL-104 LAMP-1 surface exposure, flow cytometry; cells stimulated with thapsigargin and PMA; inhibition, % at 10 µM; 0.66% of 360,000 active; AID 651702;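 active = inhibition above about 55%, limit read from the data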
MOR ag counter: activates human mu opioid receptor in HTR2A counterscreen; shares compounds with m5-HT2A agonist; U2OS OPRM1 beta-arrestin PathHunter, luminescence; DMSO 0%, DAMGO 9.3 µM 100%; activation, % at 9.3 µM; 5.3% of 2,300 active;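 active = mean activation above the mean of DMSO-only wells plus 3 SD, cut at about 0.5% in these data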
Target sequence (P35372 whole entry, looked up): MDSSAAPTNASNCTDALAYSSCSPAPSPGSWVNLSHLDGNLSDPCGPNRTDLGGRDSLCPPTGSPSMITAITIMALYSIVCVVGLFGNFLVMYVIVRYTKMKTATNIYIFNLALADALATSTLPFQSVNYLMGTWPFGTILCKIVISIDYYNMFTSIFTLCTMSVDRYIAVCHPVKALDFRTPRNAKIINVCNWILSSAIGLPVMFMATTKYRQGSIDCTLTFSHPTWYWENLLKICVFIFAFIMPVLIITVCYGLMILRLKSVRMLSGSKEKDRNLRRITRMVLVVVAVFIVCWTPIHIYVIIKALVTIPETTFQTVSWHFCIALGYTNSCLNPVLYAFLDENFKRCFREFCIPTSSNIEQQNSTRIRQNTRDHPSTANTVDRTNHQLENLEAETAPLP
m5-HT2A ag conf: confirmation of mouse HTR2A serotonin receptor agonists | shares compounds with m5-HT2A agonist | CHO-K1 PathHunter beta-arrestin recruitment, luminescence; DMSO 0%, 30 µM serotonin 100% | activation, % at 7.6 µM | 19% of 2,300 active | AID 624381;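 active = mean activation across triplicates above the hit threshold derived in the original primary screen, cut at about 15% in these data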
Active calls of the source: *.

`COc1cccc(-c2cc(C(F)(F)F)n3nc(C(=O)N4CCCCC4c4cccnc4)cc3n2)c1` (stereo not given) gave VLA-4 inh -4, V-ATPase pHluor 1, m5-HT2A agonist 4 and Granule exo inh -1.
CC1(C)Cc2c(c(-c3ccccc3Cl)[nH]c(=O)c2C#N)CO1 was read as GASC-1 inh 1, VLA-4 inh 12, V-ATPase pHluor 1, MEX-5 binding 0, m5-HT2A agonist 3 and Granule exo inh -2.
Screening Cc1ccccc1N=Nc1ccc(O)c2ncccc12 returned GASC-1 inh 13, VLA-4 inh 19, V-ATPase pHluor 5, MEX-5 binding 1, m5-HT2A agonist 1 and Granule exo inh -3.
Screening CN1CCN(S(=O)(=O)c2csc(C(N)=O)c2)CC1 returned GASC-1 inh -3, VLA-4 inh 2, V-ATPase pHluor -1, MEX-5 binding 2, m5-HT2A agonist 9 and Granule exo inh 0.
For COC(=O)CNc1c(-c2ccccn2)nc2ccc(Br)cn12 the results were GASC-1 inh 5, VLA-4 inh -61, V-ATPase pHluor -1, m5-HT2A agonist 19*, Granule exo inh -2, MOR ag counter -1 and m5-HT2A ag conf -4.
For CC(=O)Nc1ncc(Sc2ccc([N+](=O)[O-])cc2)s1 the results were V-ATPase pHluor 0, m5-HT2A agonist 20*, Granule exo inh 2, MOR ag counter 0 and m5-HT2A ag conf -4.
`CC1CC(C)(C)NC(=S)N1CCCC(=O)NCc1ccccc1` (stereo not given) gave GASC-1 inh -1, VLA-4 inh -6, V-ATPase pHluor 2, MEX-5 binding -3, m5-HT2A agonist 15*, Granule exo inh -2, MOR ag counter -1 and m5-HT2A ag conf -1.
Screening O=C(Nc1ccccc1Cl)c1ccccc1CC(O)(c1ccccc1)c1ccccc1 returned V-ATPase pHluor 0, m5-HT2A agonist 21*, Granule exo inh 14, MOR ag counter 0 and m5-HT2A ag conf -4.
For COc1cc(N)ccc1Nc1c2ccccc2nc2ccccc12 the results were m5-HT2A agonist -6 and Granule exo inh 55.
Cc1ccc(NC(=O)COc2ccc(S(=O)(=O)N3CCOCC3)cc2)cc1 was read as GASC-1 inh -20, VLA-4 inh 7, V-ATPase pHluor 3, MEX-5 binding 3, m5-HT2A agonist 20*, Granule exo inh 0, MOR ag counter -1 and m5-HT2A ag conf -4.
C[N+](C)(CCOc1ccccc1)Cc1ccccc1 was read as V-ATPase pHluor 4, m5-HT2A agonist 35*, Granule exo inh -2, MOR ag counter 1.6* and m5-HT2A ag conf 3.
Screening O=C(CSc1nc2ccc(Nc3nc(N4CCOCC4)nc(N4CCOCC4)n3)cc2s1)N1CCOCC1 returned GASC-1 inh 0, VLA-4 inh 14, V-ATPase pHluor 3, MEX-5 binding -4, m5-HT2A agonist 15*, Granule exo inh 10, MOR ag counter -1 and m5-HT2A ag conf -3.
For Cc1cc(OCc2cc(C(=O)N(C)C(C)c3ccccn3)no2)cc(C)c1Cl (stereo not given) the results were GASC-1 inh 4, VLA-4 inh -1, V-ATPase pHluor 4, MEX-5 binding 1, m5-HT2A agonist -4 and Granule exo inh 3.
CCOc1ccccc1N1CCN(c2ncnc3scc(-c4ccc(OC)cc4)c23)CC1 was read as GASC-1 inh -34, VLA-4 inh -10, V-ATPase pHluor 0, MEX-5 binding 8, m5-HT2A agonist -14 and Granule exo inh 19.
COC(=O)c1ccc(/C=N/N2CCN(Cc3ccc(C)cc3C)CC2)cc1 was read as GASC-1 inh -5, VLA-4 inh 2, V-ATPase pHluor -3, MEX-5 binding 2, m5-HT2A agonist 18*, Granule exo inh 11, MOR ag counter 0 and m5-HT2A ag conf 15*.
`COc1ccc2[nH]cc(CCNS(=O)(=O)c3ccc(NC(C)=O)cc3)c2c1` gave GASC-1 inh 5, VLA-4 inh -9, V-ATPase pHluor 0, MEX-5 binding 1, m5-HT2A agonist 31*, Granule exo inh 0, MOR ag counter 0 and m5-HT2A ag conf 15*.
Screening COc1cccc(CNC(=O)CN2C(=O)COc3ccc(S(=O)(=O)N4CCCCC4)cc32)c1 returned GASC-1 inh 9, VLA-4 inh 7, V-ATPase pHluor 3, MEX-5 binding 1, m5-HT2A agonist 16*, Granule exo inh 0, MOR ag counter -1 and m5-HT2A ag conf -5.
Screening O=C1NC[C@@H](CCCCN2C[C@H](Cc3ccccc3)N(CCC3CCCCC3)C(=O)C2=O)N(Cc2ccccc2)C1=O returned m5-HT2A agonist 15*, Granule exo inh 0, MOR ag counter -1 and m5-HT2A ag conf -5.
O=C(CSc1nnc(COc2ccc(Cl)cc2)o1)Nc1ccc(N2CCOCC2)cc1 was read as V-ATPase pHluor 6, m5-HT2A agonist 3 and Granule exo inh 3.
CCc1noc(C)c1C(=O)N1CCN(S(=O)(=O)c2c(C)cc(C)cc2C)CC1 was read as GASC-1 inh 3, VLA-4 inh 1, V-ATPase pHluor 0, m5-HT2A agonist 4 and Granule exo inh -2.
Screening C[C@@H]1CN([C@H](C)CO)S(=O)(=O)c2ccc(C#Cc3ccccc3F)cc2O[C@H]1CN(C)C(=O)c1ccc2c(c1)OCO2 returned V-ATPase pHluor 1, m5-HT2A agonist 20*, Granule exo inh 15, MOR ag counter 0 and m5-HT2A ag conf 32*.
Screening COc1ccc(CCNC(=O)CC(C)S(=O)(=O)c2ccc3c(c2)NC(=O)CO3)cc1OC (stereo not given) returned GASC-1 inh -4, VLA-4 inh -3, V-ATPase pHluor 0, MEX-5 binding 3, m5-HT2A agonist 15*, Granule exo inh -1, MOR ag counter 0 and m5-HT2A ag conf -4.
CCn1c(SCC(=O)Nc2ccc(C(=O)OC)cc2)nnc1-c1cccs1 was read as GASC-1 inh 3, VLA-4 inh 4, V-ATPase pHluor -6, MEX-5 binding -2, m5-HT2A agonist -1 and Granule exo inh -2.
